Among all 190,000 compounds or so, about 810 (0.43%) were called active. Rule as the data show it: active = inhibition above about 50%; inactive = the rest. Only a selection was taken, and actives are over-represented in it overall.

In the test the target is Mannose-6-phosphate isomerase (Homo sapiens) (UniProt P34949). Put plainly: MPI enzyme activity inhibition – biochemical, fluorescence intensity, coupled assay, primary screen (AID 1209).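 Also: plate controls were DMSO vehicle for no effect and wells lacking substrate for full effect.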 The settings on record: purified PMI enzyme, at 20 µM, active compounds read high.
Mannose-6-phosphate isomerase (Homo sapiens), sequence (P34949 whole entry, looked up): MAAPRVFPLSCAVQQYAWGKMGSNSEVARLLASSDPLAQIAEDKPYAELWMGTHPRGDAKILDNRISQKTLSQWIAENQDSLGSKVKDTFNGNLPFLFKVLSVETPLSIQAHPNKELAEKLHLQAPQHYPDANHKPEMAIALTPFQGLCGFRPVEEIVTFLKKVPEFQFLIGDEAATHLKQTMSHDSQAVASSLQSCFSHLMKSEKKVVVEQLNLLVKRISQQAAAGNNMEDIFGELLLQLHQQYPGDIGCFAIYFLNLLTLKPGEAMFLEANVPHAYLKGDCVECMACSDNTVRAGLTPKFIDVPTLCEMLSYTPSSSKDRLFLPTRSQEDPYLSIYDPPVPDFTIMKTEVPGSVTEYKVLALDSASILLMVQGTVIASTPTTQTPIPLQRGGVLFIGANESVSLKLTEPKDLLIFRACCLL
The term inhibition denotes the relative decrease from the control value, in per cent. For `O=C(O)CCn1cc(C=C2C(=O)NC(=O)NC2=O)c(-c2cc3ccccc3oc2=O)n1`, the inhibition is -3.7% (inactive).

Regarding `COC(=O)N(c1ccc(OC)cc1)P1(=S)OCCC(C)O1` (centres undefined), the inhibition was 62.3% (active).

On to `CC1=CC(=O)NP(=O)(Oc2ccc3ccccc3c2)N1` (centres undefined), for which the inhibition was 78.5% (active).

In the case of `CCn1nc(-c2ccccc2)nc2c(=O)n(C)c(=O)nc1-2`, the inhibition was -4.4% (inactive).

Regarding `Cc1cc(C=C2C(=O)N(C)C(=S)N(C)C2=O)c(C)n1C1CCCC1`, the inhibition is 6% (inactive).

Regarding `O=C(O)CCn1cc(C=C2C(=O)NC(=S)NC2=O)c(-c2ccccc2)n1`, the inhibition was 55.5% (active).

`C=C1N2CCC(CC2)C1(O)c1ccc(C)c(C)c1` (centres undefined): the inhibition is -10.2% (inactive).

Consider `COC(=O)c1ccccc1N=Cc1c(O)[nH]c(=S)[nH]c1=O`, for which the inhibition was -42.9% (inactive).

On to `COc1ccc(C(CC(=O)N2CCC3(CC2)OCCO3)NS(=O)(=O)c2ccc(OC)cc2)cc1` (centres undefined), for which the inhibition was 4.9% (inactive).

For `O=c1c2ccccc2nc(-c2cccs2)n1-c1ccccc1`, the inhibition is -8.6% (inactive).

With `CCn1nc(/C=C/c2ccccc2)nc2c(=O)n(C)c(=O)nc1-2`, the inhibition was 39.7% (inactive).

For `CCCCn1c(N)c(C(=O)NCCN2CCOCC2)c2nc3ccccc3nc21`, the inhibition was 17.1% (inactive).

`Cc1ccccc1N1C(=O)NC(=O)/C(=C\c2ccc3c(c2)CCCN3Cc2ccccc2)C1=O`: the inhibition is -9% (inactive).

In the case of `CN(C)c1ccc([P+](=O)c2ccc(N(C)C)cc2)cc1`, the inhibition was 10.8% (inactive).

Take `CN1CCc2nc(N)c(C#N)c(-c3ccccc3)c2C1`: the inhibition was 2.3% (inactive).

Regarding `Cc1nc2c(=O)n(C)c(=O)nc-2n(C)n1`, the inhibition was 73.6% (active).

As to `N#CCCn1cc(C=C2C(=O)NC(=O)NC2=O)c(-c2ccccc2)n1`, the inhibition was -7.4% (inactive).

As to `CCOCCCNC(=O)CN1C2CCC1CC(O)(c1ccc(OC)cc1)C2` (centres undefined), the inhibition is 15% (inactive).

In the case of `COc1ccc(CC2c3cc(OC)c(OC)cc3CCN2C)cc1O` (centres undefined), the inhibition was -2.1% (inactive).

Regarding `CC12CCC(=O)C=C1CCC1C2CCC2(C)C(O)CCC12` (centres undefined), the inhibition was -6.1% (inactive).

On to `CCCCn1c(NC(=O)c2ccco2)c(C(=O)OCC)c2nc3ccccc3nc21`, for which the inhibition is 55.8% (active).

For the molecule `CC(C)(C)c1ccc(S(=O)(=O)N2CC3CC(C2)c2cccc(=O)n2C3)cc1` (centres undefined), the inhibition is -3.5% (inactive).

For the molecule `O=C1c2ccccc2C(=O)N1Cc1nc2ccccc2c(=O)n1-c1ccccn1`, the inhibition was -3% (inactive).

Consider `CCc1ccc(CN2CCN(Cc3ccc(SC)cc3)CC2)cc1`, for which the inhibition is -14.5% (inactive).

In the case of `O=c1c(/C=N/N2CCOCC2)c(O)n(-c2ccccc2)c(=S)n1-c1ccccc1`, the inhibition was 4.6% (inactive).

In the case of `CCCCCCOc1ccc(CN2CCN(CCO)CC2)cc1`, the inhibition was -11.3% (inactive).

Take `Cn1ccnc1P(=S)(c1nccn1C)c1nccn1C`: the inhibition is -5% (inactive).

Consider `COc1cccc(N2CCN(Cc3cccc(Cl)c3)CC2)c1`, for which the inhibition was 9.6% (inactive).

On to `COc1ccc2[nH]c(C)c(CCN3CCC(=O)C(C)C3C)c2c1` (centres undefined), for which the inhibition was 13.4% (inactive).

For the molecule `Cc1cccc2c1=NC(=O)/C(=C/c1c(O)[nH]c(=O)[nH]c1=O)C=2`, the inhibition is -7.2% (inactive).

Take `CCn1nc(-c2cccs2)nc2c(=O)n(C)c(=O)nc1-2`: the inhibition was 6.3% (inactive).

With `COC(=O)N(c1ccccc1)P1(=S)OCCO1`, the inhibition is 24.3% (inactive).

With `CC(=O)Nc1ccccc1OC(=O)N(C)C`, the inhibition was 7.3% (inactive).

For the molecule `O=C(N/N=C/c1c(O)n(C2CC2)c(=S)[nH]c1=O)c1ccccc1O`, the inhibition is 60.8% (active).

`Cc1cc(=O)[nH]c(SCc2nc3ccccc3c(=O)n2-c2ccccc2C)n1`: the inhibition was 0.9% (inactive).

Turning to `O=c1[nH]c(=S)n(C2CC2)c(O)c1/C=N/Nc1ccccc1`, the inhibition was -61.8% (inactive).

Turning to `Oc1ccccc1/C=N/NP(=S)(c1ccccc1)c1ccccc1`, the inhibition was 6.9% (inactive).

As to `CCOC(=O)N(c1ccccc1)P1(=S)OCC(C)O1` (centres undefined), the inhibition was -1.5% (inactive).

Consider `CC12CCC3C(CCC4C/C(=N/O)CCC43C)C1CCC2O` (centres undefined), for which the inhibition was 2.7% (inactive).

Take `CCOP(=O)(C#CC(C)(C)C)C(C)(O)c1ccccc1` (centres undefined): the inhibition is 3.1% (inactive).

On to `CN1CCN(c2c(N)c(=O)oc3ccccc23)CC1`, for which the inhibition is 0.6% (inactive).

Take `CCOC(=O)C1C(=O)N(C)C2(C)CC1c1cc(OC)ccc1O2` (centres undefined): the inhibition is -7% (inactive).

`CCC(C)NC(=O)c1c(N)n(CCCOC)c2nc3ccccc3nc12` (centres undefined): the inhibition was 56% (active).

As to `c1ccc(CCn2nnnc2CN2CCC(n3nnc4ccccc43)CC2)cc1`, the inhibition was -11.1% (inactive).

With `COc1ccc(C2=NCC(=O)N(CC(=O)NCc3ccco3)c3sc4c(c32)CCCC4)cc1`, the inhibition is 4.5% (inactive).

On to `O=C(C1CC(c2ccc(F)cc2)=NO1)N1CCC2(CC1)OCCO2` (centres undefined), for which the inhibition is -5.3% (inactive).

In the case of `O=C(O)CCn1cc(C=C2C(=O)NC(=S)NC2=O)c(-c2cccc(Cl)c2)n1`, the inhibition is 64.1% (active).

In the case of `COc1ccc(N/N=C/c2c(O)n(-c3cccc(C)c3)c(=O)[nH]c2=O)cc1`, the inhibition is -72.8% (inactive).

`O=c1[nH]c(=O)n(-c2cccc(Cl)c2)c(O)c1C=NCCCN1CCOCC1`: the inhibition was 4.5% (inactive).

In the case of `Oc1ccc(/C=N/NP(=S)(c2ccccc2)c2ccccc2)cc1`, the inhibition was 14.9% (inactive).

For `Cc1c(C=O)c2ccccc2n1Cc1cccc(F)c1`, the inhibition was -20.1% (inactive).

For the molecule `COc1cccc(N2C(=O)NC(=O)C3(Cc4cc(C)ccc4N(C)C3)C2=O)c1` (centres undefined), the inhibition was -37% (inactive).

On to `CCc1ccc(N2C(=O)NC(=O)C(CCc3ccncc3)(CCc3ccncc3)C2=O)cc1`, for which the inhibition is 4.9% (inactive).

Turning to `CCOC(=O)c1c(N)n(CCCOC(=O)c2ccco2)c2nc3ccccc3nc12`, the inhibition is 6% (inactive).

With `COc1cccc(NP(=O)(Oc2ccc(Cl)cc2)Oc2ccc(Cl)cc2)c1`, the inhibition was 18.7% (inactive).

As for `COCCOC(=O)c1c(N)n(Cc2ccccc2)c2nc3ccccc3nc12`, the inhibition was 14.3% (inactive).

On to `CCCCCn1c(N)c(C(=O)NCc2cccs2)c2nc3ccccc3nc21`, for which the inhibition is 51.9% (active).

On to `Cc1cc(C=C2C(=O)N(C)C(=S)N(C)C2=O)c(C)n1C1CCCCC1`, for which the inhibition is -12.8% (inactive).

For `C[C@]12CC[C@@H]3c4ccc(O)c(O)c4CC[C@H]3[C@@H]1CC[C@@H]2O`, the inhibition is 75.9% (active).

As for `O=C1CC(=O)N(c2cccc(Cl)c2)C(=O)N1`, the inhibition was 0.2% (inactive).

On to `O=C1C2CCN(CC2)C1Cc1ccccc1O` (centres undefined), for which the inhibition was -6.7% (inactive).

`CCCCNC(=O)c1c(N)n(CCCOC)c2nc3ccccc3nc12`: the inhibition is 41.1% (inactive).

Turning to `CCOC(=O)C1(CCc2ccccc2)CCN(Cc2cccc3cnccc23)CC1`, the inhibition is 24.8% (inactive).

Regarding `CCn1c(=O)n(CC)c2cc([N+](=O)[O-])c(N3CCNCC3)cc21`, the inhibition is 0.8% (inactive).

Consider `CC1C(c2cccs2)=[N+]([O-])C(C)(C(=O)c2cccs2)N1O` (centres undefined), for which the inhibition is -1.9% (inactive).

In the case of `Oc1ccc(CC2CC3CCN2CC3)cc1O` (centres undefined), the inhibition is 52.7% (active).

`O=P(c1ccccc1)(c1nc2ccccc2s1)N1CCOCC1` (centres undefined): the inhibition is -5.8% (inactive).

Take `Cc1ccccc1C(=O)NC(Oc1ccccc1)C(Cl)(Cl)Cl` (centres undefined): the inhibition was 6.5% (inactive).

`COCCCn1c(N)c(C(=O)NCCC(C)C)c2nc3ccccc3nc21`: the inhibition was 37.9% (inactive).

As to `Cc1ccc2c(c1)=C/C(=C\c1c(O)[nH]c(=O)[nH]c1=O)C(=O)N=2`, the inhibition was 65% (active).

As to `CCc1c(C)nc(N)nc1N1N=C1SCC(N)=O`, the inhibition is -3% (inactive).

On to `O=C(C1CCCO1)N1CCC2(CC1)OCCO2` (centres undefined), for which the inhibition was 5.3% (inactive).

For `Cn1ncnc2c(=O)n(C)c(=O)nc1-2`, the inhibition was 74.8% (active).

On to `CC1CC(OP(O)(=S)c2ccc(N(C)C)cc2NC(=O)c2cccs2)CC(C)(C)C1` (centres undefined), for which the inhibition is 59.7% (active).

Regarding `COCCNP(=O)(c1ccccc1)c1nc2ccccc2s1` (centres undefined), the inhibition is 1.6% (inactive).

For the molecule `CCCCC(=O)N/N=C/c1c(O)n(C2CC2)c(=S)[nH]c1=O`, the inhibition is 20.6% (inactive).

Turning to `CN(C)CCCN=Cc1c(O)n(CCc2ccccc2)c(=O)[nH]c1=O`, the inhibition is -1.1% (inactive).

`CCN1C(=O)C(=Cc2cc(C)n(C3CC3)c2C)C(=O)N(CC)C1=S`: the inhibition was 63.8% (active).

`Oc1ccc(/C=N/NP(=S)(c2ccccc2)c2ccccc2)c(O)c1O`: the inhibition is 62.4% (active).

Consider `Cn1c(O)c(C(=O)c2ccccc2)c(=O)n(C)c1=O`, for which the inhibition was -12.2% (inactive).

For the molecule `Cn1c(O)c(C=NC2CCCCCC2)c(=O)[nH]c1=S`, the inhibition was 6.6% (inactive).

Regarding `CN(C)c1cccc2c(C#N)ccc(N(C)C)c12`, the inhibition is 82% (active).

As for `Cc1ccc(NP(=O)(c2ccccc2)c2nc3ccccc3s2)cc1` (centres undefined), the inhibition is 80.5% (active).

On to `CCCCn1c(N)c(C(=O)NCc2cccs2)c2nc3ccccc3nc21`, for which the inhibition is 59.9% (active).

For `O=C(Cc1ccccc1)OCCNC(=O)c1cccnc1`, the inhibition was -4% (inactive).

Regarding `O=C1NC(=O)C(CCc2ccncc2)(CCc2ccncc2)C(=O)N1CCc1ccc(F)cc1`, the inhibition was -4.4% (inactive).

On to `CCCCCn1c(N)c(C(=O)NCCN2CCOCC2)c2nc3ccccc3nc21`, for which the inhibition was 25.4% (inactive).

Consider `CN(C)C(=O)Oc1c(Cl)cc(Cl)c2cccnc12`, for which the inhibition was 8.2% (inactive).

Regarding `O=C(O)CCn1cc(C=C2C(=O)NC(=S)NC2=O)c(-c2cc3ccccc3oc2=O)n1`, the inhibition is -33.9% (inactive).

For the molecule `CCCCn1c(NC(=O)c2ccc(Br)o2)c(C(=O)OCC)c2nc3ccccc3nc21`, the inhibition was 22.2% (inactive).

Regarding `Cc1ccsc1C(=O)C1CCCN(Cc2cnn(C)c2)C1` (centres undefined), the inhibition is 9.3% (inactive).

For `O=C(O)CCn1cc(C=C2C(=O)NC(=O)NC2=O)c(-c2ccc(Br)cc2)n1`, the inhibition is 5.8% (inactive).

On to `COc1ccc(P2(=O)Nc3ccccc3N2)cc1`, for which the inhibition is 16.8% (inactive).

For the molecule `CCCCc1nc(N2CCNCC2)c(C#N)c2c1CSC(C)(C)C2`, the inhibition was 3.9% (inactive).

`Cc1ccc2c(c1)=C/C(=C\c1c(O)[nH]c(=S)[nH]c1=O)C(=O)N=2`: the inhibition was 21.3% (inactive).

Regarding `CC(=O)N(C1=NCCCS1)c1ccccc1Cl`, the inhibition was -4.6% (inactive).

On to `CCCCCCn1c(N)c(C(=O)NCCN2CCOCC2)c2nc3ccccc3nc21`, for which the inhibition is 28.6% (inactive).

Take `CC(C)CCn1c(N)c(C(=O)NCc2cccs2)c2nc3ccccc3nc21`: the inhibition is 24.5% (inactive).

For `Cc1nc2cc(C(F)(F)F)ccc2n1C1CCN(Cc2nnnn2Cc2cccs2)CC1`, the inhibition is 9.2% (inactive).
